Data on 22 compounds can be found in PubChem BioAssay AID651650 (Sanford-Burnham Center for Chemical Genomics, 2012).

For the test, the target named is Neuropilin-1 (Homo sapiens) (UniProt O14786). The test is described as follows: NRP-1 b1b2 CendR peptide binding inhibitors, dose response, biochemical, FP and AlphaScreen panel (AID 651650). To be noted: NRP-1 b1b2 / RPARPAR peptide binding, FP or AlphaScreen; run 1, at 100 µM (top of the series).
Neuropilin-1 (Homo sapiens), sequence (O14786 whole entry, looked up): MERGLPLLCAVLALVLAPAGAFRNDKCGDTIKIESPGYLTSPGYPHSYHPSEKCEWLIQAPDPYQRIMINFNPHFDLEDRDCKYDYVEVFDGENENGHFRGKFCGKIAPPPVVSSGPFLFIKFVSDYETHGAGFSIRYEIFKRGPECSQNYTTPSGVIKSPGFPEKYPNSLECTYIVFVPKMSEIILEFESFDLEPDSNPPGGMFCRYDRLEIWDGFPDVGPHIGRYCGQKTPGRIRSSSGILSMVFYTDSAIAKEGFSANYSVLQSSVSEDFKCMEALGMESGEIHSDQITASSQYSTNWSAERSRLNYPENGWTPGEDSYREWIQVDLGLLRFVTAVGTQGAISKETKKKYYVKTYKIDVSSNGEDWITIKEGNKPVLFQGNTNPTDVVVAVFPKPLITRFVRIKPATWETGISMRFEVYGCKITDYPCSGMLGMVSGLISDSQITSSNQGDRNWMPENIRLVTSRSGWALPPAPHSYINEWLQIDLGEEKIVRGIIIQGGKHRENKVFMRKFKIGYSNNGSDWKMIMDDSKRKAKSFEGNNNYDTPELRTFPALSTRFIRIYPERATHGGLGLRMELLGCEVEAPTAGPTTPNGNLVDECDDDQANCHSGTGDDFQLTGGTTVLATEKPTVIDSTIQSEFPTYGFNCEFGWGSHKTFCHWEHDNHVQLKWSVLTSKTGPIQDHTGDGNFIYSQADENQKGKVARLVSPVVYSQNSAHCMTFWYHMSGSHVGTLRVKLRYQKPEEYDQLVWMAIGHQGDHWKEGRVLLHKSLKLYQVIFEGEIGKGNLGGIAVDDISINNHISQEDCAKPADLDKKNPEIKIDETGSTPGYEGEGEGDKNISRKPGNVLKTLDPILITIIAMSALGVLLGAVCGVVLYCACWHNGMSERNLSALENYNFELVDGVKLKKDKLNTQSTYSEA
Regarding `CCCn1c(C)cc(C(=O)CSc2nc3nc(C)cc(C)n3n2)c1C`, the inhibition amounted to 5.46%.
With `COc1cc(OC)nc(NC(=O)COC(=O)c2cccc(Cl)c2)n1` the figure was 98.8%; with `COc1ccc(C2CC(C(F)(F)F)n3nc(C(=O)O)c(Cl)c3N2)cc1OC` (configuration not stated), 46.4%.
For `COc1ccc(CCNC(=O)c2c(O)c3cccc4c3n(c2=O)CC4)cc1OC`, the inhibition is 37.4%.
With `Cc1cc(C)n2c(SCC(=O)Nc3cccc(S(N)(=O)=O)c3)nnc2n1` the figure was -5.38%; with `COc1ccc(-c2cc(C)no2)cc1S(=O)(=O)NCc1cccc(C)c1`, 23.2%.
As to `CC1CCN(C(=O)c2[nH]cnc2C(=O)NCc2ccc(CNC(=O)OC(C)(C)C)cc2)CC1`, the inhibition was 55.2%.
For `Cc1ccccc1-n1ncc2c1CC(C)(C)CC2NC(=O)c1ccncc1` (configuration not stated), the inhibition was found to be 28.1%.
Consider `CNc1nc(-c2ccc3c(c2)CCN3C(=O)c2ccccc2F)cs1`, for which the inhibition amounted to 14.5%.
With `CN(C)CCn1c(=O)n(-c2ccc(F)cc2)c(=O)c2c3c(sc21)CCCCC3` the figure was 77.8%.
For `O=[N+]([O-])c1ccc(Cc2ccncc2)cc1`, the inhibition was 15.9%.
As to `CCOc1ccccc1C1CC(=O)NC2=C1C(=O)CC(C)(C)C2` (configuration not stated), the inhibition amounted to 32%.
Consider `CCOC(=O)N1CCN(C(=O)c2cc3n(n2)C(C(F)(F)F)CC(c2ccc4c(c2)OCO4)N3)CC1` (configuration not stated), for which the inhibition worked out at 30.7%.
With `O=C(CSc1nc(O)c(Cc2ccccc2)c(=O)n1-c1ccccc1)N1CCOCC1` the figure was -18.5%; with `COc1ccc(-c2csc(Nc3cccnc3)n2)cc1`, 47.6%.
On to `CCOC(=O)C1=C(O)C(=O)N(c2ccccc2)C1c1cccc([N+](=O)[O-])c1` (configuration not stated), for which the inhibition turned out to be 26.5%.
With `O=C(CCc1ccc(Oc2cc([N+](=O)[O-])cc([N+](=O)[O-])c2)cc1)N1CCCCCC1` the figure was 75.6%.
With `CCN(C[C@H]1N[C@@](CC)(C(=O)OC)[C@H]2C(=O)N(C)C(=O)[C@@H]12)S(=O)(=O)c1ccc(OC)cc1` the figure was 30.5%; with `Cc1ccc(C(=O)N/C(=C\c2ccc(-c3ccccc3[N+](=O)[O-])o2)C(=O)NCCCN2CCOCC2)cc1`, 13.2%; with `CCCCCc1c(-c2cccc(Cl)c2)ncn1CCc1ccccc1OC`, 51.8%.
On to `Clc1nc(-c2ccccn2)nc2scc(-c3ccccc3)c12`, for which the inhibition stood at 7.99%.
For `NC(=O)c1c(NC(=O)C(=O)N2CCOCC2)sc2c1CCCC2`, the inhibition stood at 16.2%.
